# Measured values reported in the supplement of paper PMC10849652.
# About 7,900 targets were measured; listed, in parts, are those with a hit and a random draw of the rest. About 0.6% of all pairs of compound and target were hits. Unmarked numbers belong to inactive results.
# Columns and labels:
# Test in all cases: log2 fold change, soluble protein after heating vs DMSO (PISA); higher = thermal stabilisation; K562 cells, 10 uM, 30 min; active = over 0.2 and 3.5 SD of the protein, either way, in both replicates (recomputed)
# bafetinib = compound: Cc1ccc(NC(=O)c2ccc(CN3CC[C@H](N(C)C)C3)c(C(F)(F)F)c2)cc1Nc1nccc(-c2cncnc2)n1 [bafetinib]
# How it was run: (§1)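 Quantification of soluble protein used TMTpro 16plex LC-MS/MS, with channel sums equalised. Samples were the supernatant after 21,000xg for 90 min of pooled aliquots from K562 cells (2×10^6 cells/mL) treated with 10 μM compound for 30 min, heated for 3 min over 48°C-58°C, and extracted in PBS with 0.5% NP-40 at 4°C. Values, from duplicates, describe thermal stability against control samples on a log2 fold-change scale.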
# [1] = compound: Cc1cccc(CC(=O)N2CCc3c2ccc(-c2cn(C)c4ncnc(N)c24)c3F)n1
# How it was run: as §1
# nilotinib = compound: Cc1cn(-c2cc(NC(=O)c3ccc(C)c(Nc4nccc(-c5cccnc5)n4)c3)cc(C(F)(F)F)c2)cn1 [nilotinib]
# How it was run: as §1
# [2] = compound: Cc1nc(Nc2n[nH]c3c2CN(C(=O)N[C@H](CN(C)C)c2ccccc2)C3(C)C)c2sccc2n1
# How it was run: as §1
# dasatinib = compound: Cc1nc(Nc2ncc(C(=O)Nc3c(C)cccc3Cl)s2)cc(N2CCN(CCO)CC2)n1 [dasatinib]
# How it was run: as §1
# [3] = compound: Cc1ncc(-c2ccnc(Nc3ccc(S(C)(=O)=O)cc3)n2)n1C(C)C
# How it was run: as §1
# [4] = compound: Cn1cc(-c2ccc3c(c2)CCN3C(=O)Cc2cccc(C(F)(F)F)c2)c2c(N)ncnc21
# How it was run: as §1
# [5] = compound: Cn1cc(-c2ccc3nnc(C(F)(F)c4ccc5ncccc5c4)n3n2)cn1
# How it was run: as §1
# tipifarnib = compound: Cn1cncc1[C@@](N)(c1ccc(Cl)cc1)c1ccc2c(c1)c(-c1cccc(Cl)c1)cc(=O)n2C [tipifarnib]
# How it was run: as §1
# mubritinib = compound: FC(F)(F)c1ccc(/C=C/c2nc(COc3ccc(CCCCn4ccnn4)cc3)co2)cc1 [mubritinib]
# How it was run: as §1
# [6] = compound: NC(=O)Nc1cc(-c2cccc(F)c2)sc1C(=O)N[C@H]1CCCNC1
# How it was run: as §1
# [7] = compound: NC(=O)c1cnc(N[C@@H]2CCCC[C@@H]2N)nc1Nc1cccc(-n2nccn2)c1
# How it was run: as §1
# [8] = compound: NC1(c2ccc(-c3nc4ccn5c(=O)[nH]nc5c4cc3-c3ccccc3)cc2)CCC1
# How it was run: as §1
# [9] = compound: NCC(=O)Nc1ccc(-n2nc(C(F)(F)F)cc2-c2ccc3c(ccc4ccccc43)c2)cc1
# How it was run: as §1
# entinostat = compound: Nc1ccccc1NC(=O)c1ccc(CNC(=O)OCc2cccnc2)cc1 [entinostat]
# How it was run: as §1
# vorinostat = compound: O=C(CCCCCCC(=O)Nc1ccccc1)NO [vorinostat]
# How it was run: as §1
# citarinostat = compound: O=C(CCCCCCNC(=O)c1cnc(N(c2ccccc2)c2ccccc2Cl)nc1)NO [citarinostat]
# How it was run: as §1
# silmitasertib = compound: O=C(O)c1ccc2c(c1)nc(Nc1cccc(Cl)c1)c1ccncc12 [silmitasertib]
# How it was run: as §1
# [10] = compound: O=C1NC(=O)C(c2cnc3ccccn23)=C1c1cn2c3c(cc(F)cc13)CN(C(=O)N1CCCCC1)CC2
# How it was run: as §1
# [11] = compound: c1cc(OCCN2CCCCC2)cc(-c2n[nH]c3ccc(-c4nnc[nH]4)cc23)c1
# How it was run: as §1
# Chain of UniProt Q13555 (Q13555 whole entry, looked up): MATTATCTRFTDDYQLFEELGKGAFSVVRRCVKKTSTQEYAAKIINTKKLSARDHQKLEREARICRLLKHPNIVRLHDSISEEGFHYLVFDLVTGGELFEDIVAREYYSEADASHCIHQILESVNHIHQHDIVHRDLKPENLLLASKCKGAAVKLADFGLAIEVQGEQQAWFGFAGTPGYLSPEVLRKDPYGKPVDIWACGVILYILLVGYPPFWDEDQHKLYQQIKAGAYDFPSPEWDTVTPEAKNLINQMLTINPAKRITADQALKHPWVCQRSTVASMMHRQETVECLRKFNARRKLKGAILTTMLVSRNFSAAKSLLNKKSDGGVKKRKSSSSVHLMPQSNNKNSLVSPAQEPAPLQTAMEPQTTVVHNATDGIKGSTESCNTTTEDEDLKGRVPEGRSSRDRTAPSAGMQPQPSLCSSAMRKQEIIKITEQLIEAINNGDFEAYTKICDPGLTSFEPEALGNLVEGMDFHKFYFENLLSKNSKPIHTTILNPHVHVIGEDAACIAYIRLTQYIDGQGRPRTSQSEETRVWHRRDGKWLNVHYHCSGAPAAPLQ
# Chain of UniProt Q8NHZ8 (Q8NHZ8 whole entry, looked up): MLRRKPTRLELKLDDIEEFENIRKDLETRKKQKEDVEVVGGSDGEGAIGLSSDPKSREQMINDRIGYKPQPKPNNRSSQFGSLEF
# Chain of UniProt P21127 (P21127 whole entry, looked up): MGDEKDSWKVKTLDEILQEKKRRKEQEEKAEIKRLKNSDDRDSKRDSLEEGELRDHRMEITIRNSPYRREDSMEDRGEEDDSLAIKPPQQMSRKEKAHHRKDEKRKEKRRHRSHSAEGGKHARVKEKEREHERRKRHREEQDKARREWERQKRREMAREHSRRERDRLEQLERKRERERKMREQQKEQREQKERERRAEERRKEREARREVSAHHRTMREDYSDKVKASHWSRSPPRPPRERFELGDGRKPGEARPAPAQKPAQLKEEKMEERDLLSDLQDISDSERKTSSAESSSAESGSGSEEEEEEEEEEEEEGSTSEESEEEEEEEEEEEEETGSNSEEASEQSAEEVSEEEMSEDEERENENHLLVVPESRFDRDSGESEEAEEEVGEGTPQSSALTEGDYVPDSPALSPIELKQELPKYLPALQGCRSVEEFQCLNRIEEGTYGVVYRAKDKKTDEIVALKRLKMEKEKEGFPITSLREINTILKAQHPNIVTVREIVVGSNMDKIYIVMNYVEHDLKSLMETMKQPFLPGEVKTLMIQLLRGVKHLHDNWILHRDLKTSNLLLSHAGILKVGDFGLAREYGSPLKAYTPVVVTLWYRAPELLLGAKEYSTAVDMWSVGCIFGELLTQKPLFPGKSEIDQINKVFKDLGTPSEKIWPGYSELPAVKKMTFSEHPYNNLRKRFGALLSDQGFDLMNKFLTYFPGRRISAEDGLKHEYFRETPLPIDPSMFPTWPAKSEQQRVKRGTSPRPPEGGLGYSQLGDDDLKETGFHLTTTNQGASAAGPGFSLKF
# Chain of UniProt Q9Y5S2 (Q9Y5S2 whole entry, looked up): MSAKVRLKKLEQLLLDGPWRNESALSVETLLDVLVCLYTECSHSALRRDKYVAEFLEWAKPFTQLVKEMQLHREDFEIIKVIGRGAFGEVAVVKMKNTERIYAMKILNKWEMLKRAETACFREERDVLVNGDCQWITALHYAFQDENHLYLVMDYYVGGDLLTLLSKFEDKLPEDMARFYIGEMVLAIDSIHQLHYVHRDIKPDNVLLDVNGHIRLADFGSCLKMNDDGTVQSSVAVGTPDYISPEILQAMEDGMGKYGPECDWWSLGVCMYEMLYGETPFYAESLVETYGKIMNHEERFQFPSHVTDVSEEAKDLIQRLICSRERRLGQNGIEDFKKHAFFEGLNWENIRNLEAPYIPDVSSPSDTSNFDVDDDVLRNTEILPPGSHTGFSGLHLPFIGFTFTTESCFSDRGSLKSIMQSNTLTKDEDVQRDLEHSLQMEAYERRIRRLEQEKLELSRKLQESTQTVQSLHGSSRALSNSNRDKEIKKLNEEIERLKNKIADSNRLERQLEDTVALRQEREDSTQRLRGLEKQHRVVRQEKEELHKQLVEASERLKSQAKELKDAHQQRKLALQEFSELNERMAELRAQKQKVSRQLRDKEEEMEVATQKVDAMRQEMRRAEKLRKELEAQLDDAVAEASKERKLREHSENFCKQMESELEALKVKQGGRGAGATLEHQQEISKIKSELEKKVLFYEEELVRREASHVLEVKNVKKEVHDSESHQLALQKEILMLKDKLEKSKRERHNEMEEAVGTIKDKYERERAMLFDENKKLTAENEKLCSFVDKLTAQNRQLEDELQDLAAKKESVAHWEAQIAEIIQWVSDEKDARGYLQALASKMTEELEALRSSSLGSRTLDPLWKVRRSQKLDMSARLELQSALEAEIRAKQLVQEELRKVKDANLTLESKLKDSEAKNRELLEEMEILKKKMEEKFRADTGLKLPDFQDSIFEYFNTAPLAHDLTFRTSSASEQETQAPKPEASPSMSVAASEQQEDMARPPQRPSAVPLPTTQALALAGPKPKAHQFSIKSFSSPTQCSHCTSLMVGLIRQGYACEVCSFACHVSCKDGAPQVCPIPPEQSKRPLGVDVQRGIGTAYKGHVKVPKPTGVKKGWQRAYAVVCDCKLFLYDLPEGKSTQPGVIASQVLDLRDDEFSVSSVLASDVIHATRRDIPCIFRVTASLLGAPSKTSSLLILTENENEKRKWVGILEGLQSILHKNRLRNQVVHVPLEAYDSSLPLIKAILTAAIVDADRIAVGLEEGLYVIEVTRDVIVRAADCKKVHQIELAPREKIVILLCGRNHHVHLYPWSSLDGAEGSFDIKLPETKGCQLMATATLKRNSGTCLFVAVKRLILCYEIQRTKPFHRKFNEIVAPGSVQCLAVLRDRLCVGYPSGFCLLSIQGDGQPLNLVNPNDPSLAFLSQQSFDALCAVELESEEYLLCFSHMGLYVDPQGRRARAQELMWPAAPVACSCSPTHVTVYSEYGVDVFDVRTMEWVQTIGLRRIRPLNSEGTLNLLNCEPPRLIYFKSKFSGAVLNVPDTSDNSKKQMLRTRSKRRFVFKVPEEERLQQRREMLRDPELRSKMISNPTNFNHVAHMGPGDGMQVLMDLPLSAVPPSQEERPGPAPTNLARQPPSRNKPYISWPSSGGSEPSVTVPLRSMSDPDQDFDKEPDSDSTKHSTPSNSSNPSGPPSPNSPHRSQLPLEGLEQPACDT
# Chain of UniProt O75794 (O75794 whole entry, looked up): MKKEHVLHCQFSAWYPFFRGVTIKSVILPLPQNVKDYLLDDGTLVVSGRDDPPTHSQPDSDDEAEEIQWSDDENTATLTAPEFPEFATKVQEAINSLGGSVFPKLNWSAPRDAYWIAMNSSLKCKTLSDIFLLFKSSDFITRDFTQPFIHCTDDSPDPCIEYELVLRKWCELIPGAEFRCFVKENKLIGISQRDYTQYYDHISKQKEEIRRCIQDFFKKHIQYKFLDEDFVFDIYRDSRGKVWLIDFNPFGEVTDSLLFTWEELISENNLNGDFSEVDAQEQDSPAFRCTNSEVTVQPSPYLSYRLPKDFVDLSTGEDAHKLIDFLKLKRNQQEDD
# Chain of UniProt P46109 (P46109 whole entry, looked up): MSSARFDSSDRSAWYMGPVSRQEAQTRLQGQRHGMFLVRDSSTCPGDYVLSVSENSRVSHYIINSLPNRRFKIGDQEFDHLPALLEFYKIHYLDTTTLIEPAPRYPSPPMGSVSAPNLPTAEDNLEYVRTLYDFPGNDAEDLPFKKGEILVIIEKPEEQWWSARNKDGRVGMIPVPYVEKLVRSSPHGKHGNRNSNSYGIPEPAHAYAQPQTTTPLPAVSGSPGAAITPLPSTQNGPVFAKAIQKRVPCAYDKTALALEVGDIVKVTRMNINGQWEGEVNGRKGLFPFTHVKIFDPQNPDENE
# Chain of UniProt Q9P031 (Q9P031 whole entry, looked up): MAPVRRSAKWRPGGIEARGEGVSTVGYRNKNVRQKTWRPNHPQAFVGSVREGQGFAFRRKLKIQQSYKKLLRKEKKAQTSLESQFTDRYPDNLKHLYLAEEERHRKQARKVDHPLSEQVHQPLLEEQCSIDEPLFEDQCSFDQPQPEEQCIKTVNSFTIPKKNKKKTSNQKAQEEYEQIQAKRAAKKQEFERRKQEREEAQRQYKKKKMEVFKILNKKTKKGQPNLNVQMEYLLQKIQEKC
# Chain of UniProt P55060 (P55060 whole entry, looked up): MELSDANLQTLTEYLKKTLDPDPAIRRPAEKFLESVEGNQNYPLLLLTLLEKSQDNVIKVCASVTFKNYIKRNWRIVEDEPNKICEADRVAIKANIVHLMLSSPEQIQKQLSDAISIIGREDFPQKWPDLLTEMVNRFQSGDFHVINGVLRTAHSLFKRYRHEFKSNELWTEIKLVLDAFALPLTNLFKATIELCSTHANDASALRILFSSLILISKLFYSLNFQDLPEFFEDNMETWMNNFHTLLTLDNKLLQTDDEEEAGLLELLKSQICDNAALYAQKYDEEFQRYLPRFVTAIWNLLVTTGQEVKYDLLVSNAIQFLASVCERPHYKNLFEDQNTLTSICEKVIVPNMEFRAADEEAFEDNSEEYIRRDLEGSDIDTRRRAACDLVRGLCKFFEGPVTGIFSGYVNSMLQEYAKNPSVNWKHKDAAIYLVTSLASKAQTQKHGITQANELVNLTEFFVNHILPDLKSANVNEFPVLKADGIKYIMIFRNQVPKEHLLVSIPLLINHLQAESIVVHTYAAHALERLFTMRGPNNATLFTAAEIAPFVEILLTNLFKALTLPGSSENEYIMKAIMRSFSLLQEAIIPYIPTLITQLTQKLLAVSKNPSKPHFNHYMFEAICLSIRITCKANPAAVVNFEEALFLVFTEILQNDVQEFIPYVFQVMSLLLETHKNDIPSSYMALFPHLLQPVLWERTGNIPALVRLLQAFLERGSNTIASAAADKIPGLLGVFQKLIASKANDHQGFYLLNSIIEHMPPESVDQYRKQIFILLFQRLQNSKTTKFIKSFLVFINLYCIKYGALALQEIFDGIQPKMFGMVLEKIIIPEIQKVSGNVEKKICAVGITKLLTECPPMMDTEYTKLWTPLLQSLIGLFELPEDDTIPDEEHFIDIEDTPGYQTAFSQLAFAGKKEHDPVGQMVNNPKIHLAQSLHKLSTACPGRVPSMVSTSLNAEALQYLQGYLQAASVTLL
Target,log2 fold change (bafetinib),log2 fold change [1],log2 fold change (nilotinib),log2 fold change [2],log2 fold change (dasatinib),log2 fold change [3],log2 fold change [4],log2 fold change [5],log2 fold change (tipifarnib),log2 fold change (mubritinib),log2 fold change [6],log2 fold change [7],log2 fold change [8],log2 fold change [9],log2 fold change (entinostat),log2 fold change (vorinostat),log2 fold change (citarinostat),log2 fold change (silmitasertib),log2 fold change [10],log2 fold change [11]
CAMK2G isoform 6 (UniProt Q13555),0.064,-0.148,0.002,0.642 (active),-0.11,0.083,0.01,-0.073,-0.025,-0.008,-0.306,-0.033,0.038,0.057,0.119,0.119,-0.02,0.158,0.177,-0.053
C19orf53 (UniProt Q9UNZ5),0.271,0.034,0.029,0.139,0.222,0.023,-0.207,-0.083,0.165,-0.13,0.136,0.061,0.279,0.177,-0.026,-0.051,-0.105,0.123,0.214,-0.155
CRKL (UniProt P46109),-1.41 (active),0.013,-1.34 (active),-0.054,-2.17 (active),0.023,0.004,0.028,0.024,0.049,-1.11 (active),-0.019,-0.015,-0.005,0.004,0.023,0.005,0.066,-0.031,-0.064
CD55 isoform 7 (UniProt P08174),0.168,-0.06,0.086,0.027,0.096,-0.026,-0.051,-0.012,-0.027,-0.075,-0.048,0.028,0.128,0.108,0.018,-0.044,0.009,-0.006,-0.043,-0.047
CCDC59 (UniProt Q9P031),0.117,-0.041,0.032,0.048,0.037,0.028,-0.277,-0.13,0.09,-0.056,-0.033,0.122,0.166,0.139,-0.149,-0.099,-0.178,0.154,0.21,0.07
CDC26 (UniProt Q8NHZ8),-0.034,0.162,-0.011,-0.059,0.143,0.029,0.179,-0.027,0.131,-0.028,0.034,0.352,0.152,0.704 (active),0.097,0.019,-0.025,-0.003,0.007,-0.003
CDC42BPB (UniProt Q9Y5S2),0.22,-0.034,0.062,-0.118,-0.029,0.106,-0.054,-0.017,0.094,0.177,-0.205,0.054,-0.254,-0.012,0.155,0.06,0.085,-0.087,-0.057,-0.201
COX15 (UniProt Q7KZN9),0.09,-0.02,-0.013,0.02,0.078,-0.034,0.008,-0.023,0.046,0.038,0.003,-0.009,-0.043,-0.013,0.004,-0.017,0.048,0.022,0.028,-0.064
CDK11B (UniProt P21127),0.027,-0.009,0.106,-0.038,0.014,-0.036,0.007,0.228,0.104,0.085,-0.114,-0.012,0.031,0.006,-0.111,0.064,-0.047,-0.061,0.072,-0.301
CNOT7 (UniProt Q9UIV1),0.059,-0.037,-0.077,-0.057,-0.255,0.002,-0.034,-0.051,-0.075,0.014,-0.053,0.039,0,0.028,0.091,0.152,-0.12,0.12,0.032,-0.089
CLCN3 isoform 2 (UniProt P51790),-0.044,0.076,-0.016,0.034,0.027,0.017,0.017,0.027,0.004,-0.004,0.013,0.014,-0.17,0.024,0.019,0.037,-0.002,-0.015,-0.002,0.283
CSE1L (UniProt P55060),-0.041,0.039,-0.066,-0.026,-0.08,0.012,-0.005,0.007,-0.101,0.068,-0.037,-0.067,-0.162,-0.071,0.05,0.015,0.058,0.035,-0.059,-0.018
CLTB (UniProt P09497),0.095,0.002,0.077,0.024,0.081,0.005,-0.02,-0.019,-0.006,-0.016,0.088,0.101,0.043,0.117,-0.076,0.003,-0.013,-0.005,-0.043,0.07
CDC123 (UniProt O75794),0.015,-0.013,-0.084,0.079,-0.032,0.018,0.029,-0.04,-0.031,-0.006,-0.029,0.045,-0.077,-0.01,0.026,0.032,0.045,-0.048,0.011,-0.056
CHMP4B (UniProt Q9H444),-0.078,0.061,-0.027,0.007,0.017,-0.023,0.012,-0.013,0.053,0.051,0.255 (active),-0.011,-0.065,-0.001,0.108,0.024,-0.044,-0.016,0.014,0.022
CSK (UniProt P41240),0.088,0.019,0.126,-0.001,0.137,0.017,0.019,-0.031,-0.129,0.107,0.318 (active),-0.084,-0.156,-0.083,0.006,0.023,0.03,0.046,-0.048,-0.014
